The whole screen tested about 94,000 compounds, of which about 280 (0.3%) were called active.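 Rule for the calls: active = activation above 40%, about the mean plus 3 SD, also judged a hit on visual image review; inconclusive = activation above 40% but not a hit on visual review; inactive = activation not above 40% and no visual hit.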 The entries come from a sample that favours actives as a whole.
Assay: enhancers of NFkB p65 translocation in HUVEC – imaging, IL-1B stimulus, high-content imaging, primary screen (AID 819);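 note: percent activation is computed from the nuclear over cytoplasmic p65 intensity ratio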
Details: HUVEC IL-1B NFkB p65 nuclear translocation imaging; at 2 µM; stronger effect = higher value

activation, inactive:
ONC(=Nc1ccc(Cl)cc1)c1ccccc1Cl 16.3%, COc1cc(OC)cc(C(=O)NC2CCN(C(=O)N3c4ccccc4Sc4ccccc43)CC2)c1 1.07%, CCOc1ccc(C(CCc2ccccc2)NC(=O)c2ccc(OC)c(OC)c2)cc1OCC (configuration not stated) -8.44%, CC12c3ccccc3C(c3ccccc31)C1C(=O)N(Cc3cccnc3)C(=O)C12 (configuration not stated) -8.61%, CC(C)CNC(=S)NNC(=O)c1ccccc1OC(F)F -19%, CC(=O)c1cnc(SCCN2C(=O)c3ccccc3C2=O)nc1C -4.03%, CCOC(=O)C1(S(=O)(=O)c2ccccc2)CCN(Cc2ccccc2)CC1 2.52%, CCNC(=S)NNC(=O)Cc1ccccc1 0.95%, O=C(Nc1cccc(Cl)c1)Nc1nnc(-c2ccccc2)o1 -2.48%, Cc1cccc(C)c1NC1=NC(=S)N(c2ccc(N(C)C)cc2)C1(C)C -11.7%, O=C(CN1CCN(c2ccc(Cl)cc2)CC1)N1CCCC1 -4.06%, CCOn1c(SC(C)C)nc2ccccc2c1=O -7.95%, CCCC1NC(=O)NC(C)=C1C(=O)OCC (configuration not stated) -16.9%, Cc1ccccc1OC/C(O)=C(\C#N)c1nc2ccccc2[nH]1 -7.29%, CCC(C)n1c(-c2cc(OC)c(OC)c(OC)c2)nc2nc3ccccc3nc21 (configuration not stated) 6.63%, CCN1CCC(=NNC(=O)c2ccc(C)c([N+](=O)[O-])c2)CC1 9.79%, CCOC(=O)CSc1ncc(-c2cccc(Cl)c2)cn1 4.13%, O=C(Cn1c(-c2cscn2)nc2ccccc21)Nc1ccc(Cl)cc1 3.1%, COc1ccc(C2CC(c3cccs3)=Nc3ccccc3S2)cc1OC (configuration not stated) 3.96%, COc1cc(NS(=O)(=O)c2ccc(N=Cc3c(C)[nH]n(-c4ccccc4)c3=O)cc2)nc(OC)n1 -2.69%, CC1CCC2(CC1)NC(=O)N(CC(=O)c1cccn1C)C2=O (configuration not stated) -10.9%, Cc1cc(O)cc(O)c1C(=O)Cc1cnn(-c2ccccc2)c1 -0.94%, CC(=O)c1ccc2c(ccc3ccccc32)c1 8.21%, CCCCn1c(=S)[nH]c2cc(S(=O)(=O)N3CCCCC3)ccc21 6.8%, CC(=O)c1cnn(-c2cc(Oc3ccc(F)cc3)ncn2)c1C 10.6%, CCOC(=O)c1c(C)oc2cc(Br)c(OCC(N)=O)cc12 -3.13%, O=C(CSc1nnnn1-c1ccccc1)NCc1ccco1 -8.15%, O=c1c2c(nc3nc[nH]n13)CCC2 17.9%, Cc1cccc(N2CCN(C(=O)CN(C)S(=O)(=O)c3ccc4c(c3)CCC(=O)N4)CC2)c1C -2.04%, O=C(CCn1c(SCC(=O)c2ccccc2)nc2ccccc2c1=O)NCc1ccc(F)cc1 2.29%, CCCN1Cc2cccc(C(=O)Nc3ccc(S(=O)(=O)N4CCCCCC4)cc3)c2C1=O 7.44%, Cc1ccccc1/[N+]([O-])=C/c1ccncc1 15.8%, NC(=NC(=O)c1ccccc1)N1CCOCC1 3.72%, CC(C)(CCl)C(=O)Nc1ccc(Sc2ccc(F)cc2)cc1 -5.55%, COc1ccc(CCN2C(=O)C3CC=C(C)CC3C2=O)cc1OC (configuration not stated) 4.82%, O=C(/C=C/Nc1ccccc1OC(F)(F)F)C(F)(F)F 10.9%, Cc1nn(C)c(Oc2ccccc2)c1[N+](=O)[O-] -6.86%, COC(=O)CNC(=O)c1ccccc1[N+](=O)[O-] 2.74%, CCCCOC(=O)Nc1sc2nc(C)cc(C)c2c1-n1cccc1 -1.73%, CCC1(CC)NC(=O)N(CC(=O)OCC(=O)Nc2ccc(C(F)(F)F)cc2)C1=O -31.3%, COc1ccc(C2C=C(c3ccc(Br)cc3)Nc3nc(NS(C)(=O)=O)nn32)cc1 (configuration not stated) 5.63%, c1ccc(-n2ncc3c(N4CCCC4)ncnc32)cc1 12.2%, CON(C)S(=O)(=O)c1ccc2c(c1)NC(=O)C1CCCN21 (configuration not stated) 6.63%, CN1CC(c2ccccc2)C2(COc3ccccc3C2=O)C12C(=O)Nc1ccccc12 (configuration not stated) 0.22%, O=c1nc2s/c(=C\c3ccco3)c(=O)n2nc1Cc1ccccc1 10.3%, S=C(NCCC1=CCCCC1)Nc1ccccc1 -10.4%, CCOC(=O)/C(=C\c1ccc([N+](=O)[O-])cc1)C(=O)c1cc(C(C)=O)c(Nc2ccccc2)s1 -4.36%, O=C(OCc1cn(-c2ccc(Cl)c(Cl)c2)nn1)c1ccccc1Cl 12.2%, Cc1nc2ccccc2c(-c2ccccc2)c1C(=O)c1ccccc1 9.37%, O=C1c2ccccc2C(=O)c2c1cccc2N1CCN(CCO)CC1 11.4%, CC(C)NC(=O)NC(=O)COC(=O)c1ccc(NC(=O)CC#N)cc1 5.58%, Cc1[nH][nH]c(=O)c1N=Nc1ccccc1 19.6%, Cc1cccc(-n2ncc(C#N)c2-n2cccc2)c1 -2.16%, O=c1c2ccccc2nc2n1C(CSc1ccc(Cl)cc1)CN2 (configuration not stated) -5.53%, COc1ccccc1CSc1nc2ccccc2[nH]1 0.73%, Cc1cc([N+](=O)[O-])c(NC2CCCCC2)c([N+](=O)[O-])c1 3.11%, Clc1ccc(-c2nnc(-c3ccccc3)nc2N2CCSCC2)cc1 6.76%

activation, active:
Cc1cc(C)n(-c2cc(Oc3ccccc3)ncn2)n1 43.8%, COC(=O)c1c(NC(=O)CSc2nncs2)sc2c1CCCCC2 144%, COc1ccc(C(=O)Cc2cnn(-c3ccccc3)c2)c(O)c1 52.4%, CCCOn1c(-n2nc(C)cc2C)nc2ccccc2c1=O 121%, CC(C)(C)c1ccc(C(=O)NNC(=O)Cc2ccccc2)cc1 41.9%

Source: PubChem BioAssay AID819 (Columbia University Molecular Screening Center, 2007)
